Results reported in PubChem BioAssay (Tox21).
Records with an inconclusive call do not appear. A number with no mark means an inactive call. Activity calls are given as the source filed them. Calls come from the whole dose curve; as a rule, active = well fitted cell-killing curve with a large enough effect in the repeat runs; inconclusive = weak or mixed curves, or effect the other way; inactive = no such curve, though single readings can be large or run the other way.

Assay: Caspase-3/7 induction in CHO-K1 cells by small molecules, qHTS cell viability counter screen (AID 1346979); note: nearly all actives have a fitted effect of over 35% in size
Conditions: CellTiter-Fluor fluorescence, 17 h; series mostly up to 92.4 µM; activity change, negative = cytotoxicity: at the top concentration
Procedure, shortened: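 Cytotoxicity counter screen: CellTiter-Fluor added to compound-treated wild-type CHO-K1 cells at 16 h (37C, 5% CO2), fluorescence measured 1 h later; same wells as caspase-3/7 measurement.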
% is set by controls: 0 for no effect and ±100 for the full control effect; potency is the fitted concentration of half-maximal effect.

Compound | activity change, negative = cytotoxicity | Potency
CC/C=C(\C)C=O | 4.59% | 
O=C(O)CN(CCCN(CC(=O)O)CC(=O)O)CC(=O)O |  | 11.6 µM (active)
O=C(NCc1ncc(C(F)(F)F)cc1Cl)c1c(Cl)cccc1Cl | -12.1% | 
O=c1cc[nH]cc1 | 3.42% | 
CCOc1nc(F)cc2nc(S(=O)(=O)Nc3c(Cl)cccc3C(=O)OC)nn12 | -0.525% | 
Cn1ccnc1 | 10.7% | 
CCCCCCCCCCCCS(=O)(=O)Cl | 5.87% [at 19 µM] | 
CCN(CCC#N)c1ccc(N=Nc2ccc([N+](=O)[O-])cc2)cc1 | -8.25% | 
CC(C)C(=O)C(C)C | 9.04% | 
CCN(CC)c1ccc2c(c1)Oc1cc(N(CC)CC)ccc1C21OC(=O)c2ccccc21 |  | 2.37 µM (active)
Cc1cc(Br)ccc1NC(=O)CCl |  | 21.7 µM (active)
N#Cc1nc(Cl)c(Cl)c(Cl)c1Cl |  | 1.72 µM (active)
[Cl][Eu]([Cl])[Cl] | -0.084% | 
COc1cc(/C=C/C(=O)CC(=O)/C=C/c2ccc(O)c(OC)c2)ccc1O |  | 43.5 µM (active)
N#CCCOCCC#N | 3.3% | 
Oc1cccc2c(O)cccc12 |  | 54.5 µM (active)
Nc1ccc(F)c([N+](=O)[O-])c1 | -1.71% | 

Compound | activity change, negative = cytotoxicity | Potency
CC(=O)CC(N)=O | 1.56% | 
Oc1ccc(C2(c3ccc(O)c(C4CCCCC4)c3)CCCCC2)cc1C1CCCCC1 |  | 13.7 µM (active)
CCSCC | -7.76% | 
C=CC(=O)OCCOC1C2CCC1C1CC=CC12 (centres undefined) | 4.17% [at 19 µM] | 
CC(C=O)c1ccccc1 (centres undefined) | 11.9% | 
CCCC(C)C=O (centres undefined) | 6.72% | 
C=CC(=O)O[C@H]1C[C@@H]2CC[C@@]1(C)C2(C)C | 10.5% | 
O=C1OC(=O)c2cc(-c3ccc4c(c3)C(=O)OC4=O)ccc21 | -8.07% | 
CCCCCCCCCCCCCCCCCCNC(=O)OC1CCN(C(=O)OC[C@H](COC(=O)N(Cc2cccc[n+]2CC)C(=O)c2ccccc2OC)OC)CC1 |  | 29.8 µM (active)
C=C[Si](C)(C)Cl | 6.64% [at 8.39 µM] | 
CN1CCN(c2ccccc2/C=C2\SCCN(c3ccc(Cl)c(Cl)c3)C2=O)CC1 |  | 61.1 µM (active)
Cc1ccc2nc(-c3ccc(N)cc3)sc2c1S(=O)(=O)O | -4.41% [at 42.5 µM] | 
O=[N+]([O-])c1ccc(CO)cc1 | -1.39% | 
NC(=O)c1ccccc1Cl | -0.312% | 
CC(CC(C)(C)C)CC(C)(C)CC(C)(C)C (centres undefined) | -1.47% [at 42.5 µM] | 
C=Cc1ccncc1 | 8.77% | 
CCN(CC)c1ccc(N=Nc2ccccc2)cc1 |  | 48.6 µM (active)
